Test results as given in the supplement of paper PMC9694430.

Assays:
Experiment in all cases: thermal shift delta Tm vs DMSO control; higher = stronger stabilization (binding)
Details in all cases: 12.5 µM; protein concentration 2 µM
[1] = tested on: LOC_OS01G57100-cb003
How it was run: (§1)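 Thermal shift values come from differential scanning fluorimetry on purified rice kinase domains made in E. coli, with melting temperatures obtained from Boltzmann fits. Samples of 19.5 μl held 2 μM kinase, 100 mM potassium phosphate pH 7.5, 150 mM NaCl, 10% glycerol, 5 × SYPRO Orange and compound in DMSO, and were heated from 25°C to 95°C at 0.05°C/s. Each shift is a triplicate mean relative to the DMSO-only protein sample.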

[2] = tested on: LOC_OS01G60330-cb001
How it was run: as §1

[3] = tested on: LOC_OS01G60700-cb002
How it was run: as §1

[4] = tested on: LOC_OS01G63280-cb003
How it was run: as §1

[5] = tested on: LOC_OS01G67340-cb003
How it was run: as §1

[6] = tested on: LOC_OS01G70970-cb002
How it was run: as §1

[7] = tested on: LOC_OS02G07810-cb001
How it was run: as §1

[8] = tested on: LOC_OS02G08530-cb003
How it was run: as §1

[9] = tested on: LOC_OS02G14120-cb001
How it was run: as §1

[10] = tested on: LOC_OS02G17970-cb001
How it was run: as §1

[11] = tested on: LOC_OS02G45750-cb003
How it was run: as §1

[12] = tested on: LOC_OS02G54510-cb004
How it was run: as §1

[13] = tested on: LOC_OS03G04050-cb001
How it was run: as §1

[14] = tested on: LOC_OS03G12390-cb001
How it was run: as §1

[15] = tested on: LOC_OS03G27990-cb004
How it was run: as §1

[16] = tested on: LOC_OS03G50450-cb001
How it was run: as §1

[17] = tested on: LOC_OS03G50810-cb003
How it was run: as §1

[18] = tested on: LOC_OS04G35114-cb001
How it was run: as §1

[19] = tested on: T1, LOC_OS04G38480-cb003
T1 sequence (whole entry): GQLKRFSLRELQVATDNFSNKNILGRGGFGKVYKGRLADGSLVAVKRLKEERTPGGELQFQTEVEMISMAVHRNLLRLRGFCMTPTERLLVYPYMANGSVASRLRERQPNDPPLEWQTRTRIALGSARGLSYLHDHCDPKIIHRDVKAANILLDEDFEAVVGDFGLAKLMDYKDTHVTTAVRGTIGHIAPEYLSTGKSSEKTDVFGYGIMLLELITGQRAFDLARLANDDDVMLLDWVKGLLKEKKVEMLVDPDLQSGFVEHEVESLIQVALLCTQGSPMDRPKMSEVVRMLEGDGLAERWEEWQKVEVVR
How it was run: as §1

[20] = tested on: T2, LOC_OS04G41100-cb001
T2 sequence (whole entry): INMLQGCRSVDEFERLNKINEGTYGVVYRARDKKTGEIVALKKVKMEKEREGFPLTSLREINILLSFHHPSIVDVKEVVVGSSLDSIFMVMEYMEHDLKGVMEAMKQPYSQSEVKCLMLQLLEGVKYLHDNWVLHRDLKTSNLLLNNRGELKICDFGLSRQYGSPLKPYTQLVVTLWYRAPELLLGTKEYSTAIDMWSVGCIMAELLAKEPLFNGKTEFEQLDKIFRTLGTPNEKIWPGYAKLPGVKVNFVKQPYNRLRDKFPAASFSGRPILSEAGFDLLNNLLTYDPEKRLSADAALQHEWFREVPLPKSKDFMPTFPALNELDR
How it was run: as §1
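Further: purified Escherichia coli-expressed rice kinase domain construct.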

Compound: C=CC(=O)Nc1cccc(C)c1Nc1ncc2cc(-c3c(Cl)c(OC)cc(OC)c3Cl)ccc2n1
- thermal shift delta Tm [1]: 1.11 °C
- thermal shift delta Tm [2]: 1.2 °C
- thermal shift delta Tm [3]: 0.26 °C
- thermal shift delta Tm [4]: -0.06 °C
- thermal shift delta Tm [5]: 0.6 °C
- thermal shift delta Tm [6]: 0.35 °C
- thermal shift delta Tm [7]: 0.78 °C
- thermal shift delta Tm [8]: 0.7 °C
- thermal shift delta Tm [9]: 1.59 °C
- thermal shift delta Tm [10]: 0.63 °C
- thermal shift delta Tm [11]: 1.09 °C
- thermal shift delta Tm [12]: 0.44 °C
- thermal shift delta Tm [13]: 0.49 °C
- thermal shift delta Tm [14]: -0.06 °C
- thermal shift delta Tm [15]: 0.28 °C
- thermal shift delta Tm [16]: 0.23 °C
- thermal shift delta Tm [17]: 0.27 °C
- thermal shift delta Tm [18]: 0.49 °C
- thermal shift delta Tm [19]: 2.08 °C
- thermal shift delta Tm [20]: 0.27 °C

Compound: CC[C@@H](N)CNc1ccnc(-c2cc(-c3cnn(C)c3)ccc2O)n1
- thermal shift delta Tm [1]: 0.71 °C
- thermal shift delta Tm [2]: 0.32 °C
- thermal shift delta Tm [3]: -0.42 °C
- thermal shift delta Tm [4]: 0.05 °C
- thermal shift delta Tm [5]: 1.83 °C
- thermal shift delta Tm [6]: 0.65 °C
- thermal shift delta Tm [7]: -0.8 °C
- thermal shift delta Tm [8]: 2.73 °C
- thermal shift delta Tm [9]: 4.11 °C
- thermal shift delta Tm [10]: 0.54 °C
- thermal shift delta Tm [11]: 2.91 °C
- thermal shift delta Tm [12]: -0.17 °C
- thermal shift delta Tm [13]: 0.27 °C
- thermal shift delta Tm [14]: 0.67 °C
- thermal shift delta Tm [15]: 0.75 °C
- thermal shift delta Tm [16]: 0.74 °C
- thermal shift delta Tm [17]: 1.49 °C
- thermal shift delta Tm [18]: 6.46 °C
- thermal shift delta Tm [19]: 1.41 °C
- thermal shift delta Tm [20]: 2.6 °C

Compound: COc1cc2ncnc(Nc3cccc(Cl)c3F)c2cc1OC(=O)N1CCN(C)C[C@H]1C
- thermal shift delta Tm [1]: 1.43 °C
- thermal shift delta Tm [2]: 1.34 °C
- thermal shift delta Tm [3]: 0.77 °C
- thermal shift delta Tm [4]: 0.24 °C
- thermal shift delta Tm [5]: 0.62 °C
- thermal shift delta Tm [6]: 0.55 °C
- thermal shift delta Tm [7]: 0.42 °C
- thermal shift delta Tm [8]: 0.94 °C
- thermal shift delta Tm [9]: 0.64 °C
- thermal shift delta Tm [10]: 0.79 °C
- thermal shift delta Tm [11]: 1.31 °C
- thermal shift delta Tm [12]: 0.53 °C
- thermal shift delta Tm [13]: 0.43 °C
- thermal shift delta Tm [14]: 0.01 °C
- thermal shift delta Tm [15]: 0.33 °C
- thermal shift delta Tm [16]: 0.9 °C
- thermal shift delta Tm [17]: 0.48 °C
- thermal shift delta Tm [18]: 3.07 °C
- thermal shift delta Tm [19]: 1.2 °C
- thermal shift delta Tm [20]: 0.24 °C
